Screens (PubChem BioAssay)
The sample as a whole holds a higher share of hits than the screen did.
Pf Dd2 inh: inhibitors of Plasmodium falciparum Dd2 growth; Potency, µM (highest dose often 28.9 µM), most hits filed as inhibitors; 120,000 compounds, 4.3% hits; P. falciparum Dd2 growth, SYBR Green, 72 h; active = well fitted inhibition curve with a large enough effect; also: nearly all actives have a fitted effect of over 65% in size
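Infected erythrocytes (Dd2, 0.3% parasitemia, 2.5% hematocrit final) are added to compound in RPMI-1640/Albumax II medium, grown 72 h at 37C in low oxygen, then lysed with saponin/Triton-X containing SYBR Green and read by fluorescence.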
Hits are given with their value; . = inactive; [ ] = another dose, or the depositor's remark.

SMILES | Pf Dd2 inh
COCC(=O)NC1CCC12CCN(Cc1ccccn1)CC2 (configuration not stated) | .
Cc1nc2c(c(-c3ccc(O)cc3)n1)CN(Cc1ccc(F)cc1)CCC2 | .
CCN(CC)C(=O)N1CCCC(Cc2ncc(C)n2Cc2ccc(F)cc2)C1 (configuration not stated) | 3.55µM
CCc1cccc(NC(=O)CN2C(=O)NC(c3ccc(C)cc3)C3=C2COC3=O)c1 (configuration not stated) | .
O=C(c1cccnc1)N1CCC2(CC1)CC(N(C(=O)c1ccccc1)C1CC1)CCO2 (configuration not stated) | .
O=c1[nH]ccn1C1CCN([S+](=O)([O-])c2cccs2)CC1 | .
O=C1CN(C(=O)c2ccnc(-c3nnc4ccc(Nc5ccccc5)nn34)c2)CCN1 | .
CCOc1ccccc1NC(=O)c1sc2nc(C)cc(C)c2c1N | .
CCOC(=O)N1CCc2c(sc3c2c(=O)n(CCc2ccccc2)c(=O)n3CC(=O)Nc2cccc(C)c2)C1 | .
CN(C)[C@H]1CCN(Cc2cccc(C(=O)O)c2)C[C@H]1CCC(=O)O | .
COCC(=O)N1CCc2nc(-c3ccccc3)nc(-c3ccc(OC)cc3)c2C1 | .
CN1c2cc(C(=O)NCc3ccc(Cl)cc3)ccc2C(=O)N2CCCCC21 (configuration not stated) | .
CC(C)CNC(=O)C1Cn2cccc2C(=O)N1Cc1cccnc1 (configuration not stated) | 7.94µM
Cc1ccc(NC(=O)c2sc3nc(-c4cc5ccccc5oc4=O)[nH]c(=O)c3c2C)c(C)c1 | .
CC(C)CN1C(=O)c2cccn2CC1C(=O)NCc1ccc(Cl)cc1 (configuration not stated) | .
CCC(C)NC(=O)NCCc1noc(-c2cccnc2)n1 (configuration not stated) | .
COc1cccc(Nc2cc(C)nc3nc(-c4ccc(Cl)cc4)nn23)c1 | .
CCN(C(=O)C1CCC(CNS(=O)(=O)c2cccc3nsnc23)CC1)c1ccc(C)c(C)c1 (configuration not stated) | 4.5µM
COc1cccc(C(=O)N[C@H]2[C@H](O)[C@H](O)C[C@@H]2c2cccnc2)c1 | .
Cc1ccc2c(c1)N(C(=O)Cn1ccn3nc(-c4ccc(F)cc4)c(CO)c3c1=O)CCO2 | .
O=C(c1ccc(N2CCC(NCC(c3ccccc3)c3ccccc3)CC2)cc1)N1CCCC(O)C1 (configuration not stated) | 11µM
COC(=O)[C@@H]1Cc2c([nH]c3ccccc23)[C@H]2C[C@@H](NCCNC(C)=O)C[C@@H](c3ccc(C(C)C)cc3)N21 | .
COCCNC(=O)[C@H]1C[C@H](Oc2cccnc2)CN1C(=O)NC1CCCC1 | .
Cc1cccc(CCNC(=O)C2N(C(C)C)C(=O)C23CCCC3)c1 (configuration not stated) | .
CC(=O)N1CCC2(CC1)CC(=O)N(c1ccccc1)c1ccccc1O2 | .
SMILES | Pf Dd2 inh
Cc1ncc2n1C(=O)N(C1CCN(Cc3ccsc3)CC1)C2 | .
CCOC(=O)C1=C(C)N=C2SC=C(CC(=O)NCC3CC3)N2C1c1cc(OC)ccc1OC (configuration not stated) | .
COC(=O)[C@H](Cc1ccc(OC)cc1)NC(=O)[C@@H]1CN(C(=O)NC(C)C)CCN1C(=O)C1CCCCC1 | .
CS(=O)(=O)N(Cc1cccnc1)C1CN(C(=O)CCc2c[nH]c3ccccc23)C1 | .
Cc1cc(CNC(=O)[C@@H]2CCC[C@@H](NC(=O)NC3(c4ccccc4)CCOCC3)CN(C)C(=O)C2)no1 | .
COC1CCC12CCN(C(=O)c1cccn1C)CC2 (configuration not stated) | .
CN1C(=O)CC(C(=O)O)C12CCN(Cc1cnn(-c3ccc(F)cc3)c1)CC2 (configuration not stated) | .
COc1ccc(/C=C/C(=O)Nc2cc(-c3nc4ccccc4o3)ccc2OC)cc1 | .
CCOCCOC1CCN(C(=O)Nc2ccccc2F)CC1 | .
Cc1cn2nc(C(=O)NC3CCCCC3)cc2c(N2CCCC2)n1 | 10µM
CCn1nccc1C(=O)N1CCN(Cc2ccc(=O)n(C)c2)CC1 | .
Cc1ncccc1C(=O)N1CCn2c(nnc2[C@@H]2C[C@@H](O)CN2Cc2ccccc2)C1 | .
COc1ccccc1Nc1c2c(nc3ccc(NC(=O)/C=C/c4cccc(OC)c4OC)cc13)CCCC2 | 1.1µM
O=C(Cc1ccccc1)Nc1sc2c(c1C(=O)Nc1ccccc1Cl)CCC2 | .
CC1(C)CC(C(=O)N2CCC3(CC2)C(=O)Nc2ccccc23)CCO1 (configuration not stated) | .
O=C(NCc1cccs1)c1nc(-c2ccsc2)c2ccccn12 | .
COc1ccc2[nH]c3c(c2c1)CCN(C)C31CCN(C(=O)c2ccnn2C)CC1 | .
CC(C)(C)C1CCc2c(sc(NC(=O)c3cccc(Cl)c3)c2C(N)=O)C1 (configuration not stated) | .
CCN1c2cc(C(=O)Nc3cccc(OC(F)(F)F)c3)ccc2C(=O)N2CCCCC21 (configuration not stated) | 4.47µM
COc1cccc(CN2Cc3nc(Oc4ccccc4)ccc3OCC2=O)c1 | .
Cc1cccc(C)c1Nc1c(-c2ccc(N3CCOCC3)cc2)nc2ncccn12 | .
CS(=O)(=O)N1CCN(C(=O)C2CC(=O)N(c3n[nH]c4cccc(F)c34)C2)CC1 (configuration not stated) | .
CN(C)Cc1cn([C@H]2CO[C@H]3[C@@H]2OC[C@H]3O)nn1 | .
